Results as given in the supplement of paper PMC12636033.
± gives the standard deviation of the averaged measurements. Over roughly 33,000 sequences, “E-score (rank enrichment, -0.5 to 0.5)” has its median near -0.0028; the highest 2% begin near 0.23. For the sample, the highest values were picked, then their nearest neighbours and some sequences at random.

System: 2Sb-muMax20 (muMax20 with two 1,3-bis(methyl)benzene Cys staples, A13C/A17C and Q88C/A92C, C-terminal Lys)
Test: PBM 8-mer E-score (E-score (rank enrichment, -0.5 to 0.5)); higher = stronger preferential binding
Protocol: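 Protein binding microarray (universal PBM chip covering all 10-mers in fixed probe flanks) with chemically synthesized human Max(13-93) bHLH-LZ analogs (not full-length Max) bearing noncanonical residues (hArg, Tha, Aib, Nle at 65) and aromatic Cys staples. Read-out per 8-mer (and its reverse complement): E-score (rank-based enrichment, -0.5 to 0.5) and Z-score of median probe intensity.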

Row | Sequence | PBM 8-mer E-score
1 | AGATTGCA | -0.04038 ± 0.00028
2 | CTATCATA | 0.149 ± 0.03
3 | ACATCGGT | -0.142 ± 0.022
4 | CTTAAATA | 0.056 ± 0.014
5 | AATGAAGA | 0.0161 ± 0.012
6 | CTTCTCTC | -0.021 ± 0.036
7 | TGACCCCA | 0.111 ± 0.032
8 | TAGACGAA | -0.053 ± 0.022
9 | AATAAATA | 0.0902 ± 0.023
10 | CCCCCCCG | -0.2 ± 0.13
11 | ACAACCAC | 0.076 ± 0.093
12 | ATCTACTC | -0.0796 ± 0.04
13 | CTCCCCAC | 0.292 ± 0.041
14 | AACCCCAT | 0.156 ± 0.03
15 | ACAACACC | 0.257 ± 0.014
16 | CGGCGGGC | -0.184 ± 0.073
17 | ACTTGGGC | 0.0763 ± 0.039
18 | ACGAACTG | -0.134 ± 0.02
19 | ACTTCAGA | -0.161 ± 0.095
20 | CTAAGTAC | 0.0248 ± 0.0083
21 | ACCCCACT | 0.293 ± 0.044
22 | AATATACA | 0.264 ± 0.02
23 | AGAGACCA | 0.0299 ± 0.014
24 | AGTAACCC | 0.0955 ± 0.019
25 | ATTCCCCC | -0.0763 ± 0.046

Row | Sequence | PBM 8-mer E-score
26 | ATGAACTC | -0.04627 ± 0.0002
27 | CATTAATG | 0.18 ± 0.016
28 | AATGCGTA | 0.192 ± 0.017
29 | GGCCCGCC | -0.185 ± 0.11
30 | ACCAGGCC | -0.168 ± 0.022
31 | CACTCCGG | -0.0338 ± 0.0072
32 | AATAGTTG | 0.256 ± 0.032
33 | GGAAGTAA | 0.262 ± 0.0039
34 | AATGTGGG | 0.248 ± 0.054
35 | AACAAACA | 0.257 ± 0.003
36 | ACACGTTA | 0.08518 ± 0.00069
37 | ATATATAT | 0.00253 ± 0.052
38 | ACCCGCCC | 0.274 ± 0.11
39 | ACCCCTCA | 0.307 ± 0.0085
40 | ATATTAAG | 0.0865 ± 0.0037
41 | ATCTCTGC | 0.124 ± 0.041
42 | CTGTTAAC | 0.105 ± 0.041
43 | CATAAAAG | 0.00379 ± 0.14
44 | AGTCTACA | -0.0861 ± 0.047
45 | CTCTAATA | 0.0986 ± 0.022
46 | GCGTGCAC | 0.164 ± 0.039
47 | ACACCCTC | 0.0661 ± 0.073
48 | GTAAGGGA | -0.0384 ± 0.016
49 | ACAGGACA | -0.0877 ± 0.075
50 | ACCCATAT | 0.252 ± 0.051

Row | Sequence | PBM 8-mer E-score
51 | ATTTGGGA | 0.209 ± 0.0036
52 | GGACACGA | -0.122 ± 0.0082
53 | GTGTAGTA | 0.125 ± 0.052
54 | CATGATTA | 0.236 ± 0.035
55 | CGCTACCC | -0.0659 ± 0.038
56 | CAGACGTA | -0.0519 ± 0.083
57 | ATATCGAC | 0.0358 ± 0.012
58 | CAAATCCA | 0.0168 ± 0.048
59 | AACGAGAA | 0.238 ± 0.04
60 | GGCTACGA | -0.0832 ± 0.011
61 | ACACGAGT | 0.248 ± 0.044
62 | CTGTTTAA | 0.0361 ± 0.028
63 | ATATACTA | 0.2955 ± 0.0011
64 | AATAGCAG | -0.0835 ± 0.028
65 | GCTCTCTA | -0.0575 ± 0.015
66 | AAATAGGC | 0.0499 ± 0.12
67 | AGGCATAG | 0.017 ± 0.038
68 | ACGCATAA | 0.17 ± 0.01
69 | AGTCCTCA | -0.113 ± 0.048
70 | CGAGGCCC | -0.00116 ± 0.04
71 | CCCTCCGC | -0.0855 ± 0.048
72 | ACTTACTC | 0.0212 ± 0.036
73 | CAACATGG | 0.138 ± 0.066
74 | CACAGCAA | 0.0823 ± 0.098
75 | ACACGAGA | -0.125 ± 0.065

Row | Sequence | PBM 8-mer E-score
76 | GTAGCTAC | 0.0481 ± 0.06
77 | AACTATTA | 0.252 ± 0.069
78 | TAATTATA | 0.262 ± 0.03
79 | CTGGGGCA | -0.128 ± 0.0081
80 | CGGATTTA | -0.0345 ± 0.005
81 | ATCGCTCA | 0.0207 ± 0.008
82 | AGATCCCA | -0.0112 ± 0.031
83 | ATAGGGTA | 0.123 ± 0.025
84 | ATAATAGA | 0.087 ± 0.027
85 | CTGCACGC | 0.0673 ± 0.012
86 | AGTTATCC | 0.119 ± 0.035
87 | GGCATGCA | -0.0517 ± 0.02
88 | CAAAATAG | 0.0583 ± 0.12
89 | CGGTGGGA | 0.00626 ± 0.078
90 | CTCCCGCA | 0.0448 ± 0.016
91 | GGAGGACA | -0.0957 ± 0.0057
92 | AGCTATTA | 0.251 ± 0.019
93 | CCTCCGTC | 0.0056 ± 0.021
94 | GGAGAGTA | -0.0215 ± 0.08
95 | ATGAATGA | 0.181 ± 0.035
96 | ACTCGTAA | 0.213 ± 0.042
97 | CGCTTGTA | 0.123 ± 0.13
98 | AAGTTCGG | -0.224 ± 0.029
99 | AAATATAA | 0.21 ± 0.022
100 | ATACTTTG | 0.18 ± 0.031

Row | Sequence | PBM 8-mer E-score
101 | CGTGGAAC | -0.0767 ± 0.0022
102 | AAAAGTAA | 0.0725 ± 0.087
103 | AGTTAATG | 0.232 ± 0.025
104 | GAAAATTA | 0.2425 ± 0.002
105 | AAATTGCA | 0.0694 ± 0.01
106 | TAGCTTCA | 0.122 ± 0.05
107 | ACTTCAAA | -0.125 ± 0.065
108 | CGTCTGAG | -0.115 ± 0.054
109 | ATTAATGA | 0.278 ± 0.055
110 | AATTCCCC | 0.162 ± 0.019
111 | ACGTAGGC | -0.161 ± 0.069
112 | ATTCATTC | 0.249 ± 0.029
113 | AGGTAAAT | 0.0873 ± 0.074
114 | AATAGCTA | 0.244 ± 0.0096
115 | CGAAGTCA | -0.106 ± 0.12
116 | TAACGATA | 0.261 ± 0.025
117 | TGTAGAAA | 0.236 ± 0.0088
118 | ATTCCTCC | 0.129 ± 0.052
119 | CCCGTGCG | -0.206 ± 0.01
120 | TATAGCGA | 0.0513 ± 0.037
121 | AATCTTCC | 0.0406 ± 0.055
122 | CCACCCCG | 0.0359 ± 0.026
123 | AATAACTA | 0.151 ± 0.013
124 | AAAATTTC | 0.0563 ± 0.036
125 | AGCGAGGA | -0.0458 ± 0.014

Row | Sequence | PBM 8-mer E-score
126 | ATATGGAA | 0.0497 ± 0.036
127 | ATTATACG | 0.0799 ± 0.014
128 | ACCGCTAT | -0.0561 ± 0.049
129 | AACGGCGA | -0.0512 ± 0.014
130 | AAGTTTAT | 0.263 ± 0.011
131 | CTGTAACA | -0.00643 ± 0.026
132 | CGATCCAA | -0.286 ± 0.0083
133 | ATTCATTG | 0.0825 ± 0.018
134 | AATGCATC | 0.174 ± 0.028
135 | GTCTAGTA | 0.247 ± 0.051
136 | CCTACCCC | 0.248 ± 0.062
137 | CATCCCCA | 0.141 ± 0.047
138 | ATCGGGAG | -0.0438 ± 0.039
139 | CATGTATA | 0.15 ± 0.062
140 | ACTACATG | 0.123 ± 0.031
141 | ATTCTTCA | 0.00503 ± 0.029
142 | AGGTGCAG | -0.176 ± 0.029
143 | GCAGCTAC | -0.158 ± 0.016
144 | GAGTTAAC | 0.0742 ± 0.055
145 | GGGTGTAA | 0.0984 ± 0.049
146 | CTGCTCTC | -0.0222 ± 0.021
147 | AGTATTAT | -0.0141 ± 0.036
148 | GCTGGCTA | -0.249 ± 0.011
149 | ACGTGAGC | 0.0717 ± 0.062
150 | CTATTTCC | 0.259 ± 0.0072

Row | Sequence | PBM 8-mer E-score
151 | GAGTGGGA | -0.0417 ± 0.045
152 | CCTTATTA | 0.28 ± 0.023
153 | AACGTTCA | 0.0627 ± 0.039
154 | GGCTCGGA | -0.242 ± 0.019
155 | GGGCGGGA | 0.3 ± 0.018
156 | ATGGCTAC | 0.106 ± 0.049
157 | CTTTCTCC | 0.00231 ± 0.006
158 | AGACTGCC | -0.138 ± 0.008
159 | CACCTATG | -0.067 ± 0.015
160 | CGGCTGAG | -0.16 ± 0.018
161 | CAAGGTTA | -0.0419 ± 0.083
162 | CACAGCAC | -0.0272 ± 0.038
163 | CTAACAAG | 0.0426 ± 0.045
164 | GCCCCTCA | -0.0171 ± 0.064
165 | CCTGAAAC | -0.0931 ± 0.062
166 | AAACGACG | 0.0001 ± 0.01
167 | TAGCCCCA | 0.35 ± 0.014
168 | CTATGAAA | 0.122 ± 0.039
169 | AACTGTCG | -0.138 ± 0.016
170 | AAGTATAA | 0.196 ± 0.052
171 | CAACGATA | 0.0514 ± 0.023
172 | CACCCCCA | -0.148 ± 0.025
